Source: PubChem BioAssay
VACV Venus inh = inhibitors of vaccinia virus (Venus reporter). Vaccinia virus Venus reporter expression, fluorescence. Potency, µM (titrated, usually from 36.5 µM), without a hit: at the top dose activity change, negative = inhibition, usual class: inhibitors. 0.46% of 330,000 active; calls by dose curve; tested in A549 cells; note: nearly all actives have a fitted effect of over 30% in size
AmpC inh detg = inhibitors of E. coli AmpC beta-lactamase with detergent; P00811; AmpC hydrolysis of nitrocefin, absorbance 480 nm, 0.01% Triton; Potency, µM (titrated, usually from 114 µM), inactives show at the top dose activity change, negative = inhibition, actives largely listed as inhibitors; 0.041% of 370,000 active; AID 485294;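 note: 0% = no-compound wells and -100% = no-enzyme wells; nearly all actives have a fitted effect of over 25% in size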
Target sequence (P00811 whole entry, looked up): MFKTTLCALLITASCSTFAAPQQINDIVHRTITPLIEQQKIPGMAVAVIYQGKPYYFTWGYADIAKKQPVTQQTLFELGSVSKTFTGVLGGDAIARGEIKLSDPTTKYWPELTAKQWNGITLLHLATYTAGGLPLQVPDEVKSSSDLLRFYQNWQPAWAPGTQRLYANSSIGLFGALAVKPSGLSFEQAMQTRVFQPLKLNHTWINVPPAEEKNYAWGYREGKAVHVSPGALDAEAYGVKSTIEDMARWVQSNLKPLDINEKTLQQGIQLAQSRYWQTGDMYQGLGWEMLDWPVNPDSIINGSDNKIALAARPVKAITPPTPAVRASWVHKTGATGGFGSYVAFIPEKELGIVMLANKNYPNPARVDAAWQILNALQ
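20 mM phosphate pH 7.0 + 0.01% (detergent screen) or 0.0001% Triton X-100; 5.3 nM AmpC reagent; cpd preinc 15 min RT; nitrocefin (800 uM stock) to start; A480 q20 s × 4 min; Activity was normalised to no-enzyme and no-compound control wells.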
Vaccinia mCherry = vaccinia inhibition (mCherry reporter); Potency, µM (highest dose often 36.5 µM), for inactives: top-dose activity change, negative = inhibition, usual class: inhibitors; 0.63% of 310,000 active; AID 720579; Vaccinia virus mCherry reporter infection, fluorescence; calls by dose curve; tested in A549 cells; note: nearly all actives have a fitted effect of over 35% in size
AmpC inh no detg = blocks E. coli AmpC beta-lactamase in detergent-free assay | P00811 | 0.52% of 330,000 active | AmpC nitrocefin hydrolysis, absorbance 480 nm, 0.0001% Triton | Potency, µM (top dose mostly 57.1 µM), for inactives: top-dose activity change, negative = inhibition, usual class: inhibitors;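 note: plate controls were no compound for no effect and no enzyme for full effect; nearly all actives have a fitted effect of over 20% in size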
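AmpC (5.3 nM in the dispensed reagent) in 20 mM phosphate pH 7.0 with 0.01% (detergent screen) or 0.0001% Triton X-100 was preincubated with compounds for 15 min at room temperature. Nitrocefin was then added from an 800 uM solution, and hydrolysis was followed at 480 nm.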
The depositor's hits bear a star; i = inactive; ? = inconclusive; · = not tested or not shown; [ ] = another dose, or the depositor's remark. Sampled rows, rich in hits. Any-hit rate of the full collection: about 1.1%. Unless noted, calls come from the whole dose curve; as a rule, active = well fitted curve in the direction sought with a large enough effect; inconclusive = small, poorly fitted or top-dose-only effect, or another doubt; inactive = no such curve, though single readings can be large; an effect the other way counts as inactive or inconclusive. Unless noted, % is set by controls: 0 for no effect and ±100 for the full control effect; potency is the fitted concentration of half-maximal effect.

SMILES	VACV Venus inh	AmpC inh detg	Vaccinia mCherry	AmpC inh no detg
Cc1cccc(N2CCc3c2nc2ccc(Br)cc2c3N)c1	?	?	11.2µM*	-36.7%
COc1ccc(/C=C/C(=O)Nc2ccc(OC)nc2)cc1	-16.8%	-4.6%	?	-1.3%
O=C(CSc1nnc(-c2cccc(Br)c2)o1)NCC1CCCO1 (stereo unspecified)	14.1µM*	·	?	·
CNc1ccc(/C=C/C(=O)c2cccc3ccccc23)cc1[N+](=O)[O-]	-17.0%	-16.3%	-16.9%	28.2µM*
CCOc1ccc(Nc2c3ccccc3nc3ccccc23)cc1	?	-3.1%	5.62µM*	-12.6%
Nc1nc(-c2ccccc2)c(-c2ccc([N+](=O)[O-])cc2)s1	?	4.5%	22.4µM*	-25.9%
CSc1nnc(CCNC(=O)c2ccc(-c3cccc(F)c3)cc2)n1-c1ccc(F)cc1	-4.3%	·	-16.3%	·
N#CCC(=O)Nc1ccc(C(=O)NCc2cccc(Cl)c2)cc1	7.7%[7.34 µM]	-10.6%	-13.5%[7.34 µM]	17.8µM*
CN(C)c1ccc(/C=C/c2ncnc3ccccc23)cc1	i	·	73.1%	·
CCOc1ccc(NC(=O)Nc2cc(OCC(F)(F)F)cc(OCC(F)(F)F)c2)cc1	-22.9%	-1.9%	i	-20.3%
COc1ccc(C(=O)N/N=C/c2ccccc2OC(=O)c2ccccc2)cc1	?	-0.1%	2µM*	-27.7%
CC(C)c1ccc(/C=C(\c2nc3ccccc3[nH]2)S(=O)(=O)c2ccccc2)cc1	10µM*	?	8.91µM*	-49.8%
Cc1oc(-c2cccc(NC(=O)C3CCCN(C)C3)c2)nc1CNC(=O)c1coc2c1C(=O)CCC2 (stereo unspecified)	-29.3%	·	-23.0%	·
CN(Cc1ccccc1)C(=O)CCS(=O)(=O)c1ccc2c(c1)n(C)c(=O)c(=O)n2C	2.1%	?	0.1%	0.501µM*
COCCn1c(=O)[nH]c(=O)c2c1nc(-c1ccc(-c3ccc(Cl)cc3[N+](=O)[O-])o1)n2Cc1ccccc1	?	-1.5%	?	7.94µM*
Cc1ccc(CNC(=O)CN2C(=O)COc3ccc(C)cc32)cc1	·	-3.1%	·	-7.7%
O=S(=O)(Nc1ccc(O)c2ccccc12)c1cccs1	1.0%	-9.1%	-8.9%	-37.1%
COc1cc2c(NC3CCN(C)CC3)nc(N3CCCN(C)CC3)nc2cc1OCCCN1CCOCC1	8.91µM*	·	?	·
O=C(NCCN1CCOCC1)c1ccc2c(c1)N(Cc1ccc(F)cc1)C(=O)CS2	-16.8%	?	i	44.7µM*
c1cc2c(cc1NC1=NCCO1)CCCC2	3.98µM*	·	?	·
Cc1ccc(Cl)cc1N1CCN(S(=O)(=O)c2ccc3c(c2)C(C(C)C)C(=O)N3)CC1 (stereo unspecified)	-4.6%	24.4%	-12.5%	·
O=c1ccc2ccccc2c2ccccc12	-5.3%	·	10.0%	·
O=C(NCC1Cc2cccc(-c3ncccn3)c2O1)c1cccc(-c2ccccc2F)c1 (stereo unspecified)	32.7%	·	25.0%	·
COc1cc(/C=C2\SC(c3ccc(C)cc3)=NC2=O)cc(OC)c1O	-1.5%	6.8%	-16.9%	9.4%
COc1cccc(-c2ccnc(-n3ncc(C(=O)NCC(C)(C)CN(C)C)c3C)n2)c1	-10.7%	·	-14.2%	·
SMILES	VACV Venus inh	AmpC inh detg	Vaccinia mCherry	AmpC inh no detg
Cc1ccc(C(=O)NNC(=O)c2ccccc2O)cc1S(=O)(=O)N1CCCCC1	?	?	-16.3%	8.91µM*
COc1ccc2[nH]c(C)c(CCN(Cc3cccs3)C(=S)Nc3cccc(F)c3)c2c1	-17.6%	2.6%	?	44.7µM*
COc1cc2c(NC3CCN(C)CC3)nc(N3CCCN(C)CC3)nc2cc1OCC1CCCCN1 (stereo unspecified)	15.8µM*	·	5.01µM*	·
CC(=O)/C(C#N)=C1\NC(=O)C(Cc2ccc(C)c(C)c2)S1 (stereo unspecified)	95.3%	-5.5%	15.8µM*	-26.1%
Cc1ccnc2c(N)cccc12	0.1%	·	-7.7%	·
COc1ccc(OC)c(S(=O)(=O)ON2C(=O)c3ccccc3C2=O)c1	-8.7%	39.8µM*	i	?
S=c1[nH]nc(-c2ccc(Cl)cc2)n1/N=C/C=C/c1ccco1	-11.2%	-5.9%	i	15.8µM*
COc1ccccc1NC(=O)CSc1oc(-c2ccccc2)nc1S(=O)(=O)c1ccc(C)cc1	-12.3%	5.7%	-22.3%	·
COc1ccc(S(=O)(=O)NCCc2cn3cccc(C)c3n2)cc1OC	-1.3%	?	-16.6%	10µM*
COc1cccc(CN2CCc3nnc(CCc4ccccc4)n3CC2)c1OC	2.6%	·	-5.3%	·
Cc1cnc(SCc2ccccn2)nc1C1CCCN(C(=O)c2noc3c2CCCC3)C1 (stereo unspecified)	?	·	-16.1%	·
O=C(Cc1ccc2ccccc2c1)NO	-9.1%	·	-9.8%	·
COc1cc(=O)n2c(c1C(=O)NCc1ccco1)CCN(Cc1c(F)cccc1F)CC2	-14.8%	·	i	·
COc1ccc(C(=O)NCc2nnc(SC)n2-c2ccccc2C)c(OC)c1OC	10.3%	·	-9.0%	·
CCC1CC(/C(C)=N/NC(N)=O)OC1=O (stereo unspecified)	-7.3%	?	-13.0%	-25.2%
O=C1c2ccccc2C(=O)c2[nH]c(=O)[nH]c21	2.82µM*	-16.8%	1.26µM*	-13.0%
C#CCN(C[C@@H]1[C@@H](OC(=O)NC2CC2)[C@@H](OC(=O)NC2CC2)CN(C(=O)OC(C)C)N1C(=O)OC(C)C)S(=O)(=O)c1ccc(C)cc1	-25.4%	·	-8.7%	·
Nc1cccc[n+]1C(c1ccnc2ccccc12)[n+]1ccccc1N	-4.9%	·	13.9%	·
COc1ccccc1Nc1nc(NCc2ccco2)c2ccccc2n1	-16.5%	4.4%	?	-37.7%
CCC1(C2CCN(Cc3ccccc3Cl)CC2)NC(=O)N(CC2COc3ccccc3O2)C1=O (stereo unspecified)	-19.3%	·	-18.4%	·
COc1ccc(/C=C(/CC(=O)Nc2ccccc2)c2nc3ccccc3s2)cc1	-10.6%	?	i	-32.8%
CCn1c(=O)c2cc(C(=O)N3CCN(C)CC3)sc2c2ccccc21	-6.5%	-5.0%	40.8%	0.631µM*
CC(C)NS(=O)(=O)c1cc(C(F)(F)F)ccc1/C=C/C(=O)O	-9.4%	·	-18.7%	·
c1ccc2c(CCc3c[nH]c4ccccc34)ccnc2c1	66.2%	·	?	·
COc1ccc(CC2NC[C@H](O)[C@H]2OC(C)=O)cc1 (stereo partly specified)	1µM*	·	0.794µM*	·
O=C(CCOc1ccccc1)NO	-4.0%	·	-8.6%	·
O=C(c1ccc([N+](=O)[O-])cc1[N+](=O)[O-])N1CCc2ccccc21	?	1.3%	2.24µM*	-12.4%
CCCCn1c(-c2ccc(C(C)(C)C)cc2)nc2cc3[nH]c(=O)c(C(C)C)nc3cc21	?	-4.7%	10µM*	-5.6%
